# CHRM1 PAM – human M1 muscarinic receptor positive allosteric modulators, primary screen, CHO-K1 cells, Fluo-8 calcium fluorescence, 1536-well | Muscarinic acetylcholine receptor M1 (Homo sapiens), P11229 | CHO-K1 hM1, ACh EC20; 0% = ACh EC20, 100% = maximal ACh | activation, % at 3 µM | actives 0.088% (n = 360,000) | AID 588819, 2011; in the data active = activation above about 19%, passing the limit was not always enough
# SKN-1 inh – suppressors of acrylamide-induced Pgst-4::GFP reporter in worms, primary screen, SKN-1 inhibitor project, whole organism, uHTS, GFP/RFP fluorescence ratio, strain VP596 | AID 624304, 2012 | C. elegans VP596 Pgst-4::GFP/RFP ratio, 24 h | actives 0.49% (n = 360,000) | inhibition, % at 21.8 µM;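 active = interference check ratio from 0.5 to 1.5 plus GFP to RFP signal ratio inhibition reaching or exceeding a fixed threshold, cut at about 30% in these data, passing the limit was not always enough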
# ATG4B inhibitor – ATG4B protease inhibitors, primary screen, biochemical, fluorescence, uHTS. Cysteine protease ATG4B (Homo sapiens), Q9Y4P1. ATG4B cleavage of LC3-PLA2, NBD-HPC fluorescence, 1 h. inhibition, % at 8.33 µM. actives 0.51% (n = 340,000); in the data active = inhibition above about 40%
# M1 antag – human M1 muscarinic receptor antagonists, primary screen, CHO-K1 cells, Fluo-8 calcium fluorescence, 1536-well | Muscarinic acetylcholine receptor M1 (Homo sapiens), P11229 | CHO-K1 hM1, ACh EC80 antagonist | inhibition, % at 3 µM | actives 1.3% (n = 360,000) | AID 588852, 2011;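 active = percent inhibition above its own plate's cutoff, namely the mean of that plate's compound wells plus 3 SD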;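 also: peak over basal fluorescence ratio during 140 s after agonist addition; 0% = ACh EC80 plus DMSO and 100% = DMSO alone without agonist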
# M1 ag – human M1 muscarinic receptor agonists, primary screen, Fluo-8 calcium fluorescence, CHO-K1 cells, HTS; AID 588814, 2011; activation, % at 3 µM; actives 0.33% (n = 360,000); CHO-K1 hM1, agonist mode; 0% DMSO, 100% acetylcholine EC100;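 active = activation above the run's mean compound activation plus 3 SD, cut at about 16% in these data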;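 also: peak over basal fluorescence ratio within a 140 s kinetic read after compound addition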
# Myeloid diff MLP – induction of myeloid progenitor differentiation, primary screen, cell-based, flow cytometry, MLPCN library. calls only at 10 µM. actives 1% (n = 360,000). ER-HoxA9 myeloid progenitors, lysozyme-GFP differentiation;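 active = normalized GFP-positive differentiation at or above the plate's own cutoff, the solvent-only control mean plus 3 SD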;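 also: cells exposed to compound for four days before flow analysis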
# Starred values were filed as active, the others as inactive; i = inactive; / = not tested or not shown; + = active, no number. Sampled rows, rich in hits. Any-hit rate of the full collection: about 3.5%.
SMILES,CHRM1 PAM,SKN-1 inh,ATG4B inhibitor,M1 antag,M1 ag,Myeloid diff MLP
O=C1CCCN1C1CCN(Cc2ccccc2)S(=O)(=O)N1 (stereo not drawn),/,-1,/,/,/,i
CCOC(=O)c1cc2c(=O)n3ccccc3nc2n(C)c1=NC(=O)c1c(-c2c(F)cccc2Cl)noc1C,-2,2,2,5,-2,i
COc1ccccc1CNc1nc(NCC2CC2)nc2ccsc12,1,13,/,-5,-2,i
COc1cccc(-c2cnc(C(O)c3ccc(C)c(F)c3)[nH]2)c1 (stereo not drawn),4,5,/,2,1,i
Cc1ccccc1-n1c(=O)c2ccccc2n(CC(=O)NCc2ccco2)c1=O,7,-13,8,-10,-1,i
O=C(NCC(=O)N1CCC(Cc2ccccc2)CC1)c1ccccc1F,9,0,/,-15,-2,i
CC(C)c1ccc(C(=O)N2CCCC(c3cc(C(=O)Nc4ccccc4Cl)no3)C2)cc1 (stereo not drawn),-1,-16,/,-5,-5,i
COc1cc(NC(=O)c2ccco2)c(OC)cc1NC(=O)Nc1ccccc1Cl,-21,6,-6,30*,-5,i
O=C(c1ccc(CSc2nc3ccncc3[nH]2)cc1)N1CCN(c2cccc(Cl)c2)CC1,-20,1,-18,36*,-5,+
C=Cn1cc(CNC[C@H]2O[C@@H](n3cnc4c(=O)[nH]c(N)nc43)[C@H](O)[C@@H]2O)c(C)n1,-2,15,/,-23,-3,i
COC(=O)c1cc(Br)c(=O)n(Cc2ccco2)c1,3,-8,-5,-1,1,i
CCOC(=O)C1CCCN(C(=O)c2ccc(Cn3c(=S)[nH]c4cc(C(=O)OC)ccc4c3=O)cc2)C1 (stereo not drawn),13,13,-5,-22,12,i
COc1ccccc1OCCCCN1CCN(C(c2ccccc2)c2ccccc2)CC1,-20,0,-6,86*,-7,i
COc1ccc(NC(=O)COc2ccc(N(C)S(=O)(=O)c3ccc(Cl)cc3)cc2)cc1OC,-13,-2,-2,38*,0,/
COC(=O)c1ccc(CN2CCC(n3nccc3NC(=O)C3CC3)CC2)cc1,5,-4,1,-7,19*,i
CCN(C(=O)CCN1C(=O)c2ccccc2C1=O)C1CCCCC1,-2,10,-18,1,-2,i
N#C/C(=C\c1cccnc1)c1ccc(Br)cc1,2,44*,-2,6,-6,i
COc1ccc(Cl)cc1S(=O)(=O)N1CCN(Cc2ccc3c(c2)OCO3)CC1,2,-2,-1,-1,-4,i
O=C(C[C@@H]1C/C=C\CCC(=O)O[C@H](c2ccccc2)CNC1=O)N[C@H](CO)Cc1ccccc1,6,5,-1,3,18*,i
CCCNC(=O)C1(C)CCCN(Cc2ccc(-c3ccccn3)cc2)C1 (stereo not drawn),3,-7,/,-26,-10,i
CC(=O)Nc1cc[n+](C(C)C(=O)c2ccc(Br)cc2)cc1 (stereo not drawn),-1,-13,-5,6,-5,+
CC(C)[C@H](NC(=O)c1ccc(Cl)cc1)C(=O)Nc1cccc(S(=O)(=O)N2CCOCC2)c1,3,-10,/,-13,-6,i
O=c1ccoc2ccccc12,2,15,/,-1,-2,i
CC(=O)Nc1ccc2c(c1)Cc1c-2cc(Br)c(N)c1Br,13,37*,0,-13,-1,i
CC(NS(=O)(=O)c1ccc(OCC(=O)N2CCOCC2)c(Cl)c1)c1ccccc1 (stereo not drawn),4,38*,9,-14,-3,i

# Source: PubChem (several laboratories)
